Publication PMC7862700, “An all-to-all approach to the identification of sequence-specific readers for epigenetic DNA modifications on cytosine”

Columns and labels:
Assay in all cases: DAPPL (digital affinity profiling via proximity ligation, sequencing); 10 mM Tris-HCl pH 7.5, 50 mM NaCl, 1 mM DTT, 4% glycerol, room temperature, 30 min; GST-TFs on glutathione beads, 16-mer random dsDNA library, 0.1% formaldehyde crosslink after washing; high values mean tight binding
Details in all cases: protein: recombinant; tags: N-terminal GST; dsDNA, one strand shown
FLI1 = target: T1, FLI1 (Homo sapiens, UniProt Q01543 1-452)
T1 sequence: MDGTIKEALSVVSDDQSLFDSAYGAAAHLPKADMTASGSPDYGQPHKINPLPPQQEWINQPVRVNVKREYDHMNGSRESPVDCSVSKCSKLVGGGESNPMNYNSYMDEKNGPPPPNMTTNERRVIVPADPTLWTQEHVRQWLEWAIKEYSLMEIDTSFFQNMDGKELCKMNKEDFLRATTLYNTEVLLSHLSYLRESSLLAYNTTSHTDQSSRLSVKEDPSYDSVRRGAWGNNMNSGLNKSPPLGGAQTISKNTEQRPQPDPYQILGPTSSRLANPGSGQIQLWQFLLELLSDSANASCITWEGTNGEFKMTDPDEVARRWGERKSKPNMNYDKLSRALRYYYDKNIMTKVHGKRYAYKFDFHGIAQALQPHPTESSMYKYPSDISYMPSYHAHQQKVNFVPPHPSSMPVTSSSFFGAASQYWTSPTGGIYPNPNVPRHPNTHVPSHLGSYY
Procedure, shortened: (§1)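 Human transcription factors carrying a GST fusion were produced in yeast, bound to glutathione beads, tagged with DNA barcodes and pooled together with a tag-only sample. Each pool was held with 200 nmole of a random double-stranded 16-mer DNA library in Tris/NaCl/DTT/glycerol buffer for 30 min at room temperature, then washed, crosslinked in 0.1% formaldehyde, proximity-ligated with BsaI/T4 ligase (1 h, 37 °C), PCR-amplified and sequenced on an Illumina NextSeq500. Binding signal is the read frequency of each hexamer for a given factor divided by its frequency in the tag-only sample.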

ELK1 = target: T2, ELK1 (Homo sapiens, UniProt P19419 1-428)
T2 sequence: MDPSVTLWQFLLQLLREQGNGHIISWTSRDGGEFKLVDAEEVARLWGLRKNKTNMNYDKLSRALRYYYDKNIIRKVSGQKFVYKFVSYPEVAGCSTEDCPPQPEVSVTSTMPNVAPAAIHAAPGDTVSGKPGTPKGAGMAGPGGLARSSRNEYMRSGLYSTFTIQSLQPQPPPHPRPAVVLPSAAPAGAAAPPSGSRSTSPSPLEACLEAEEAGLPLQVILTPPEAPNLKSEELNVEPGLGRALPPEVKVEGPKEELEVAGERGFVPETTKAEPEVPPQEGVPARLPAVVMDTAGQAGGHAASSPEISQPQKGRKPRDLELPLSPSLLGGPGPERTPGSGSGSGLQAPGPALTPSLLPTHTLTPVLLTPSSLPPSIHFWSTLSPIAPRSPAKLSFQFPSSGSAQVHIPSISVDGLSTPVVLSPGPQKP
Procedure, shortened: as §1

GABPA = target: T3, GABPA (Homo sapiens, UniProt Q06546 1-454)
T3 sequence: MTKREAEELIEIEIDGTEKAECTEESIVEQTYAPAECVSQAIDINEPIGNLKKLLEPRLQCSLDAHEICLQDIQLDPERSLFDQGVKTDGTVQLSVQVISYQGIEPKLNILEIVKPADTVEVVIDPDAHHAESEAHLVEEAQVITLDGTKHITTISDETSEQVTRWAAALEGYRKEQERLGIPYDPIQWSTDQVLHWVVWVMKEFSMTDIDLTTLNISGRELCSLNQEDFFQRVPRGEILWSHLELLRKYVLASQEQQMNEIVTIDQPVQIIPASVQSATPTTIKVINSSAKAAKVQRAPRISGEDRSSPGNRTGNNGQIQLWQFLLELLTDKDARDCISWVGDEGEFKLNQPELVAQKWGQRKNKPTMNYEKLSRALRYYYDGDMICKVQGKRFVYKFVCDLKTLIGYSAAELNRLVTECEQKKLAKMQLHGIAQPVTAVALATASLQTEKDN
Procedure, shortened: as §1

ERG = target: T4, ERG (Homo sapiens, UniProt P11308 1-479)
T4 sequence: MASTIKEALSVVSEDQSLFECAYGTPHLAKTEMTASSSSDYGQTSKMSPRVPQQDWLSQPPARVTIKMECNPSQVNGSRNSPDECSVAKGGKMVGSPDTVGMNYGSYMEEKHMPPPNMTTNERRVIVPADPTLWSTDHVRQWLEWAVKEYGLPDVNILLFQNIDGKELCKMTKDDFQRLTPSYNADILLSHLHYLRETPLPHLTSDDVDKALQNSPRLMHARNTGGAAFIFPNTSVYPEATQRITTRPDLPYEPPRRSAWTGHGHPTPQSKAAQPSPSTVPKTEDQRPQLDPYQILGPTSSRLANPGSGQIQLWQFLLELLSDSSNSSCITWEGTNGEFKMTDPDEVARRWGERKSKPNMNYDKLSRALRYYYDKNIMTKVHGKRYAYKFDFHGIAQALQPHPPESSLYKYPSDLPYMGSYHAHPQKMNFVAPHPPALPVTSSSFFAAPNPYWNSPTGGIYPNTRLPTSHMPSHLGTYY
Procedure, shortened: as §1

ELF1 = ELF1 (Homo sapiens, UniProt P32519 1-619)
Procedure, shortened: as §1

EHF = target: T5, EHF (Homo sapiens, UniProt Q9NZC4 1-300)
T5 sequence: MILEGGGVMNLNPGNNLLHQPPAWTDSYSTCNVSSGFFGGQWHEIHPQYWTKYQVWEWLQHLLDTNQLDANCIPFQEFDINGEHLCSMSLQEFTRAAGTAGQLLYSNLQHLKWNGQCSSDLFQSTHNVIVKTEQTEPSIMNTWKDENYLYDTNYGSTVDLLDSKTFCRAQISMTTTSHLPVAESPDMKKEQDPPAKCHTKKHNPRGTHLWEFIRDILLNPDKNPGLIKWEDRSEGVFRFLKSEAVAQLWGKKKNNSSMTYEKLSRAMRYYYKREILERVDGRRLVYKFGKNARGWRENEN
Procedure, shortened: as §1

SPI1 = SPI1 (Homo sapiens, UniProt P17947 1-270)
Procedure, shortened: as §1

SPIB = SPIB (Homo sapiens, UniProt Q01892 1-262)
Procedure, shortened: as §1

ELK3 = target: T6, ELK3 (Homo sapiens, UniProt P41970 1-407)
T6 sequence: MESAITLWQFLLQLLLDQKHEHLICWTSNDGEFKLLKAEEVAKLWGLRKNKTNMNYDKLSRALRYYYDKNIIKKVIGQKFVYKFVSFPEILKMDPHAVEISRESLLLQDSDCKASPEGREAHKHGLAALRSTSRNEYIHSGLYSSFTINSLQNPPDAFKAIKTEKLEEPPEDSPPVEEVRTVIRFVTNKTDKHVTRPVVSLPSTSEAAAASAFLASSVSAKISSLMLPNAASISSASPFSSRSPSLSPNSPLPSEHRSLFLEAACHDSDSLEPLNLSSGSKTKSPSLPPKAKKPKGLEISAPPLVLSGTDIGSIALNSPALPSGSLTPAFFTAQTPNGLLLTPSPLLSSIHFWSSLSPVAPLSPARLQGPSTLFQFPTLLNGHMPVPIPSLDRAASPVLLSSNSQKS
Procedure, shortened: as §1

Chain of ELF1 (P32519 whole entry): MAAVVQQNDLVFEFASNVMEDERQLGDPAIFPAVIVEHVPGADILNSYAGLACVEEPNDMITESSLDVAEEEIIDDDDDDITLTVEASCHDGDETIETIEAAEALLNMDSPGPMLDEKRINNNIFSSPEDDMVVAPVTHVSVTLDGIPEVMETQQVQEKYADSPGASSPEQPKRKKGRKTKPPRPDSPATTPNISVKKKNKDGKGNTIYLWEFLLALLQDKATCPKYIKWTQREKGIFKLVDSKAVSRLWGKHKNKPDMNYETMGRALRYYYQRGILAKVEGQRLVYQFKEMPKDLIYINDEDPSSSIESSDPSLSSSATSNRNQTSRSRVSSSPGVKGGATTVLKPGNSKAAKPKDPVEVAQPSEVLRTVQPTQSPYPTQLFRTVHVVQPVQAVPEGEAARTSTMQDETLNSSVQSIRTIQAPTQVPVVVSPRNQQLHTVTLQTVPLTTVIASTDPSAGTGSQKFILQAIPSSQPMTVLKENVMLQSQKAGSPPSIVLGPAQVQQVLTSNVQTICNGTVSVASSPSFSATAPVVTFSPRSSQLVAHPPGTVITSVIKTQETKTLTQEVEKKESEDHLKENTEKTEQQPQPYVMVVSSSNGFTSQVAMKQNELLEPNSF
Chain of SPIB (Q01892 whole entry): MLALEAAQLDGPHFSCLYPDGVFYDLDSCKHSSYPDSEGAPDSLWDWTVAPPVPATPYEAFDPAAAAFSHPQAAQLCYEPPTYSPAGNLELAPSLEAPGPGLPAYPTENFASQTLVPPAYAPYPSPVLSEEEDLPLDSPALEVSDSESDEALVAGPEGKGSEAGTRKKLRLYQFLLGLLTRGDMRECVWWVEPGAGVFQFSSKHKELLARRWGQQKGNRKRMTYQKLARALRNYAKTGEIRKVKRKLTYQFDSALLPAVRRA

**Q.** How did the binding signal (FLI1) turn out when CGGAAC was run?
**A.** 1.16 fold enrichment (6-mer frequency, TF over GST control)

**Q.** What about the binding signal (ELK1) of the same sequence?
**A.** 1.18 fold enrichment (6-mer frequency, TF over GST control)

**Q.** And the binding signal (GABPA)?
**A.** 1.05 fold enrichment (6-mer frequency, TF over GST control)

**Q.** And the binding signal (ERG)?
**A.** 1.22 fold enrichment (6-mer frequency, TF over GST control)

**Q.** And the binding signal (ELF1)?
**A.** 1.04 fold enrichment (6-mer frequency, TF over GST control)

**Q.** And the binding signal (EHF)?
**A.** 1.2 fold enrichment (6-mer frequency, TF over GST control)

**Q.** And the binding signal (SPI1)?
**A.** 1.29 fold enrichment (6-mer frequency, TF over GST control)

**Q.** And the binding signal (SPIB)?
**A.** 1.29 fold enrichment (6-mer frequency, TF over GST control)

**Q.** And the binding signal (ELK3)?
**A.** 1.21 fold enrichment (6-mer frequency, TF over GST control)
